TDP1 cell noCPT – qHTS for Inhibitors of human tyrosyl-DNA phosphodiesterase 1 (TDP1): qHTS in cells in absence of CPT. 15% of 420,000 active. DT40 Tdp1-/- hTDP1 cells, no CPT, ATP luminescence, 48 h. Potency, µM (doses to about 46.2 µM), for inactives: at the highest dose activity change, negative = growth inhibition, most hits filed as inhibitors; note: nearly all actives have a fitted effect of over 55% in size
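DT40 Tdp1-/-;hTDP1 cells, no CPT (DMSO vehicle only), 400 cells/well; compounds pin-transferred; ≥48 hr, 37 °C; CellTiter-Glo 30 min RT dark, luminescence read.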
KB-V1 MDR tox – kills drug-selected multidrug resistant KB-V1 cells; 3.4% of 400,000 active; KB-V1 MDR cells viability, CellTiter-Glo, 72 h; Potency, µM (doses to about 46.1 µM), usual class: cytotoxic; note: nearly all actives have a fitted effect of over 60% in size
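Potencies derive from concentration-effect curves fitted to normalized luminescence (CellTiter-Glo) of KB-V1 cells treated for 72 h at 37 degrees C in phenol-red-free DMEM containing 10% FBS.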
TDP1 cell CPT – growth inhibition of DT40 Tdp1-/-;hTDP1 cells with camptothecin (screen for TDP1 inhibitors); chicken DT40 Tdp1-/-;hTDP1 cells + 20 nM CPT, ATP luminescence, 48 h; AID 686979; 12% of 420,000 active; Potency, µM (titrated, usually from 46.2 µM), inactives show at the highest dose activity change, negative = growth inhibition, actives largely listed as inhibitors; note: nearly all actives have a fitted effect of over 55% in size
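Chicken DT40 Tdp1-/- cells complemented with human TDP1, 400 cells/well, exposed to compounds plus 20 nM camptothecin for at least 48 h at 37 C; viability read as ATP content by CellTiter-Glo luminescence.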
HT1080 IDH1KD tx – HT-1080 IDH1 knockdown cell toxicity (counter line) | Potency, µM (doses to about 46.1 µM), for inactives: top-dose activity, negative = toxicity, most hits filed as cytotoxic | HT-1080 IDH1 knockdown viability, ATP luminescence, 48 h | 2% of 360,000 active;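 note: 0% = DMSO wells and -100% = cell-free medium wells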
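In this qHTS, HT-1080 cells depleted of IDH1 are exposed for 48 h at 37 °C to compound titrations. Toxicity is scored from CellTiter-Glo luminescence, with DMSO as full viability and medium alone as none.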
KB-3-1 tox – kills parental KB-3-1 adenocarcinoma cells. KB-3-1 viability, CellTiter-Glo ATP luminescence, 72 h. Potency, µM (highest dose often 46.1 µM), usual class: cytotoxic. 1.4% of 400,000 active; note: nearly all actives have a fitted effect of over 60% in size
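Using CellTiter-Glo luminescence, growth of non-resistant KB-3-1 adenocarcinoma cells is assessed 72 h after pin-tool compound addition at 37 °C. Normalized responses across the concentration series yield fitted curves.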
HT1080NT lethal – kills 2HG-producing HT-1080-NT fibrosarcoma cells; HT-1080-NT fibrosarcoma viability, CellTiter-Glo ATP luminescence, 48 h; Potency, µM (highest dose often 46.1 µM), without a hit: at the top dose activity, negative = less viability, most hits filed as cytotoxic; 1.6% of 360,000 active; AID 686970;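 note: NT is the 2HG producing partner of a matched IDH1 knockdown line; 0% = DMSO-treated cells and -100% = media-only wells without cells; nearly all actives have a fitted effect of over 55% in size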
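Luminescent CellTiter-Glo readout after 48 hours of compound exposure at 37 degrees C defined viability of HT-1080-NT cells. Activity was normalized to DMSO wells and cell-free media wells; concentration-response curves were fitted and assigned curve classes.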
* hit, by the source's call. Rows were chosen to be rich in hits. Some 19% of all compounds tested hit in one or more screens of this group. Calls come from the whole dose curve; as a rule, active = well fitted curve in the direction sought with a large enough effect; inconclusive = small, poorly fitted or top-dose-only effect, or another doubt; inactive = no such curve, though single readings can be large; an effect the other way counts as inactive or inconclusive. Unless noted, % is set by controls: 0 for no effect and ±100 for the full control effect; potency is the fitted concentration of half-maximal effect.

For O=C(O)CC(NC(=O)CCc1ccccc1)c1ccc(Cl)cc1 (centres undefined) the results were TDP1 cell noCPT 1%, KB-V1 MDR tox inactive, TDP1 cell CPT 5%, HT1080 IDH1KD tx 3%, KB-3-1 tox inactive and HT1080NT lethal 2%.
`O=C(OCc1ccc([N+](=O)[O-])cc1)c1cc(S(=O)(=O)N2CCCCC2)ccc1N1CCOCC1` gave TDP1 cell noCPT 7.3µM*, KB-V1 MDR tox inconclusive, TDP1 cell CPT 15µM*, HT1080 IDH1KD tx -4%, KB-3-1 tox inactive and HT1080NT lethal -6%.
For CC(=O)c1ccc(N2C(=O)N(Cc3cccc(C(F)(F)F)c3)c3ccccc3S2(=O)=O)cc1 the results were TDP1 cell noCPT 15µM*, KB-V1 MDR tox inactive, TDP1 cell CPT 16µM* and KB-3-1 tox inconclusive.
`CCSc1ncc(Cl)c(C(=O)Nc2ccccc2C)n1` gave TDP1 cell noCPT 1%, KB-V1 MDR tox inactive, TDP1 cell CPT -11%, HT1080 IDH1KD tx 2%, KB-3-1 tox inactive and HT1080NT lethal -8%.
For CC(=O)c1ccc(OCC(O)CN2CCN(c3ccc(F)cc3)CC2)cc1 (centres undefined) the results were TDP1 cell noCPT 23µM*, KB-V1 MDR tox inactive, TDP1 cell CPT inconclusive, HT1080 IDH1KD tx 8%, KB-3-1 tox inactive and HT1080NT lethal -1%.
O=C1NC[C@@H](CCCCN2C[C@H](Cc3ccc(O)cc3)N(CCc3ccc(O)cc3)C(=O)C2=O)N(Cc2ccccc2)C1=O was read as TDP1 cell noCPT -29%, KB-V1 MDR tox inactive, TDP1 cell CPT 1%, HT1080 IDH1KD tx 10%, KB-3-1 tox inactive and HT1080NT lethal 22%.
Screening CCN(CC)c1ccc(S(=O)(=O)N2CCOCC2)cc1NC(=O)COC(=O)/C=C/c1ccccc1 returned TDP1 cell noCPT inconclusive, KB-V1 MDR tox inactive, TDP1 cell CPT 18µM*, HT1080 IDH1KD tx 0%, KB-3-1 tox inactive and HT1080NT lethal 8%.
`COc1ccc(Nc2nc(-c3cccs3)nc3ccccc23)c(OC)c1` gave TDP1 cell noCPT 13µM*, KB-V1 MDR tox inconclusive, TDP1 cell CPT 16µM*, HT1080 IDH1KD tx -26%, KB-3-1 tox inconclusive and HT1080NT lethal -24%.
Cc1cc(NC(=O)CCN2C(=O)c3ccccc3C2=O)no1 was read as TDP1 cell noCPT -8%, KB-V1 MDR tox inactive, TDP1 cell CPT -9%, HT1080 IDH1KD tx 1%, KB-3-1 tox inactive and HT1080NT lethal 6%.
For Cc1ccccc1C(=O)N1CCC(C(=O)Nc2ccc(S(=O)(=O)N3CCOCC3)cc2)CC1 the results were TDP1 cell noCPT inconclusive, KB-V1 MDR tox inconclusive, TDP1 cell CPT inconclusive, HT1080 IDH1KD tx 5%, KB-3-1 tox inconclusive and HT1080NT lethal -2%.
For CCOC(=O)[C@]12CCC=C1N(Cc1cccc3ccccc13)C(=O)[C@H](CC(=O)NCc1cccs1)C2 the results were TDP1 cell noCPT inconclusive, KB-V1 MDR tox inconclusive, TDP1 cell CPT inconclusive, HT1080 IDH1KD tx -30%, KB-3-1 tox inconclusive and HT1080NT lethal inconclusive.
CCOC(=O)c1c(C)oc2nc(C)nc(NCC3CCN(Cc4ccc(C)cc4)CC3)c12 was read as TDP1 cell noCPT -24%, KB-V1 MDR tox inactive, TDP1 cell CPT inconclusive and KB-3-1 tox inactive.
COc1ccccc1NC(=O)C(C)OC(=O)C1CC(=O)N(Cc2ccco2)C1 (centres undefined) was read as TDP1 cell noCPT -12%, KB-V1 MDR tox inconclusive, TDP1 cell CPT -2%, HT1080 IDH1KD tx -1%, KB-3-1 tox inactive and HT1080NT lethal -8%.
For CC(C)CCNC(=O)C(c1ccco1)N(Cc1cccs1)C(=O)Cn1nnc2ccccc21 (centres undefined) the results were TDP1 cell noCPT inconclusive, KB-V1 MDR tox 5.2µM*, TDP1 cell CPT 26µM*, HT1080 IDH1KD tx 5%, KB-3-1 tox inactive and HT1080NT lethal -1%.
Cc1nc(SCc2nc3ccc(C(F)(F)F)cc3[nH]2)c2oc3ccccc3c2n1 was read as KB-V1 MDR tox inactive and KB-3-1 tox 16µM*.
COc1cc(CN(C)CC(=O)c2[nH]c(C)c(C(C)=O)c2C)ccc1OC(F)F was read as TDP1 cell noCPT 3.7µM*, KB-V1 MDR tox inactive, TDP1 cell CPT 8.2µM*, HT1080 IDH1KD tx -10%, KB-3-1 tox inconclusive and HT1080NT lethal -11%.
For COc1ccc2cc3cc(C(=O)Nc4ccccc4N4CCN(C)CC4)oc3nc2c1 the results were TDP1 cell noCPT 4.6µM*, KB-V1 MDR tox 12µM*, TDP1 cell CPT 4.6µM*, HT1080 IDH1KD tx 7%, KB-3-1 tox inconclusive and HT1080NT lethal 2%.
CCOc1ccccc1NC(=O)COc1coc(CN2CCc3ccccc32)cc1=O was read as TDP1 cell noCPT inconclusive, KB-V1 MDR tox inactive, TDP1 cell CPT inconclusive, HT1080 IDH1KD tx -3%, KB-3-1 tox inactive and HT1080NT lethal -4%.
For C=CCn1c(SCCCc2ccccc2)nc2c1c(=O)[nH]c(=O)n2C the results were TDP1 cell noCPT 26µM*, KB-V1 MDR tox inactive, TDP1 cell CPT inconclusive, HT1080 IDH1KD tx -1%, KB-3-1 tox inactive and HT1080NT lethal -1%.
Cc1ccc(-n2ncc3c(NC4CCCC4)ncnc32)cc1 was read as TDP1 cell noCPT inconclusive, KB-V1 MDR tox inactive, TDP1 cell CPT inconclusive and KB-3-1 tox inactive.
Cc1ccc(C(=O)NCC2(c3ccccc3)CCCC2)cc1 was read as TDP1 cell noCPT 12µM*, KB-V1 MDR tox inactive, TDP1 cell CPT 12µM*, HT1080 IDH1KD tx 0%, KB-3-1 tox inactive and HT1080NT lethal -6%.
`O=S(=O)(c1ccc(Br)cc1)N1CCCc2ccccc21` gave TDP1 cell noCPT inconclusive, KB-V1 MDR tox inactive, TDP1 cell CPT -14%, HT1080 IDH1KD tx -24%, KB-3-1 tox inactive and HT1080NT lethal -25%.

Bioassay records (PubChem BioAssay)
